Data reported in PubChem BioAssay (NCATS).
Results filed as inconclusive are left out. A call without a number means that no potency is given here. Calls of active or inactive are those of the source. The call rests on the fitted dose curve; in most records, active means well fitted curve in the direction sought with a large enough effect; inconclusive means small, poorly fitted or top-dose-only effect, or another doubt; inactive means no such curve, though single readings can be large; an effect the other way counts as inactive or inconclusive.

Test system: CRL-7250
Test: qHTS assay to identify novel small-molecules to repurpose for Merkel cell carcinoma treatment (AID 1296009); further: nearly all actives have a fitted effect of over 60% in size
Settings: MCC and control cell lines, CellTiter-Glo viability, 72 h; at 44.8 µM (top of the series) unless noted
In short: (§1)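 Luminescence from CellTiter-Glo, read 10 min after addition at room temperature, reported viability following a 72 hr, 37 degree celsius treatment with NPC or MIPE compounds in titration; values normalized to plate controls.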

| Structure (SMILES) | outcome |
| --- | --- |
| C[C@H](NC(=O)Cc1cc(F)cc(F)c1)C(=O)N[C@@H]1C(=O)N(C)c2ccccc2-c2ccccc21 | inactive |
| CNCc1ccc(-c2[nH]c3cc(F)cc4c3c2CCNC4=O)cc1 | inactive |
| COc1c(Cl)cc2c([nH]c3cnccc32)c1NC(=O)c1cccnc1C | inactive |
| CC(C)[C@H](CO)Nc1nc(Nc2ccc(C(=O)O)c(Cl)c2)c2ncn(C(C)C)c2n1 | inactive [at 17.4 µM] |
| CN1CCN(c2c(F)cc3c(=O)c(C(=O)O)cn4c3c2OCN4C)CC1 | inactive [at 17.4 µM] |
| Cc1c(C)c2c(c(C)c1OC(=O)c1cccnc1)CC[C@@](C)(CCC[C@H](C)CCC[C@H](C)CCCC(C)C)O2 | inactive |
| CCc1c(C)[nH]c2c1C(=O)C(CN1CCOCC1)CC2 (stereo unspecified) | inactive |
| COc1ccccc1N1CCN(CC(O)COc2cc(OC)c(OC)c(OC)c2)CC1 (stereo unspecified) | inactive |
| CC1=NN(c2ccccc2)C(=O)C1 | inactive |
| O=C(O)CCC1CCC(c2cc(F)ccc2F)(S(=O)(=O)c2ccc(Cl)cc2)CC1 (stereo unspecified) | inactive |
| C[C@]12CC[C@H](O)CC1=CC[C@@H]1[C@H]2CC[C@]2(C)C(c3cccnc3)=CC[C@H]12 | inactive [at 17.4 µM] |
| COc1ccc(CCN2CCN(CCCc3ccccc3)CC2)cc1OC | inactive |
| CCN(CC)CCNC(=O)c1ccc(NC(C)=O)cc1 | inactive |

Test system: MCC-26
Test: as above
Settings: MCC and control cell lines, CellTiter-Glo viability, 72 h; series mostly up to 46 µM
In short: as §1

| Structure (SMILES) | Potency |
| --- | --- |
| CN1[C@H]2CC(O)C[C@H]1[C@H]1O[C@H]12 (stereo partly specified) | inactive |
| N#C[C@H](O[C@@H]1O[C@H](CO[C@@H]2O[C@H](CO)[C@H](O)[C@H](O)[C@H]2O)[C@H](O)[C@H](O)[C@H]1O)c1ccccc1 | inactive |
| COc1ccc(C(c2ccc(OC)cc2)C(Cl)(Cl)Cl)cc1 | inactive |

Test system: C33A
Test: Primary qHTS to identify gynecologic anti-cancer compounds using libraries of approved drugs and bioactive compounds (AID 1345084); further: nearly all actives have a fitted effect of over 55% in size
Settings: Gynecologic cancer cell panel viability, ATPlite luminescence, 48 h; series mostly up to 57.5 µM
In short: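 Five-concentration response, 48 h; readout is ATP-driven luciferase luminescence.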

| Structure (SMILES) | Potency |
| --- | --- |
| O=C(O)CCCOc1ccc(Cl)cc1Cl | inactive |
| CCOC(=O)Nc1ccc(NCc2ccc(F)cc2)cc1N | inactive |
| CCC1(CCC(C)C)C(=O)NC(=O)NC1=O | inactive |
| Nc1ccc([N+](=O)[O-])cc1 | inactive |
| COc1ccc(C(c2ccc(OC)cc2)C(Cl)(Cl)Cl)cc1 | inactive |
